Experimental data reported in the supplement of paper PMC12024424.
Counter-ions that a name gives are not always drawn.

test system: Staphylococcus aureus Sa2 (MRSA, cystic fibrosis isolate); assay: growth reduction vs untreated control (viable cell count); higher = stronger antibacterial activity; extreme values may be limits of the assay; conditions: 0.1 mM; 24 h
Experimental: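 Single-dose screen of the MedChem Express Drug Repurposing Library (0.1 mM, 1% DMSO) against planktonic MRSA S. aureus Sa2 (CF isolate) in TSB in 96-well plates, 37 °C aerobic, 24 h. Assays were run in triplicate and repeated twice.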

Compound | growth reduction [%]
O=C(O)Cc1cc(I)c(Oc2ccc(O)c(I)c2)c(I)c1 [Tiratricol] | 100
CN(C)C(=O)/C=C/CNCCOc1ccc(/C(=C(/CC(F)(F)F)c2ccccc2)c2ccc3[nH]nc(F)c3c2)cn1 | 100
CCCCOc1nc(N)c2c(n1)N(Cc1cccc(CN3CCCC3)c1)CC(=O)N2 [Vesatolimod] | 98
O=C(Nc1ccc(F)cc1)c1cnc(SCc2cc(OC(F)(F)F)ccc2B(O)O)nc1 | 100
CCCCCCCCCCCC[N+](C)(C)CCOc1ccccc1 [Domiphen (bromide)] | 100
CN1CCN(c2ccc3nc(-c4c(N)c5c(F)cccc5[nH]c4=O)[nH]c3c2)CC1 [Dovitinib (lactate)] | 99
CCCCc1oc2ccc(NS(C)(=O)=O)cc2c1C(=O)c1ccc(OCCCN(CCCC)CCCC)cc1 [Dronedarone (Hydrochloride)] | 100
Cc1cn(-c2cc(NC(=O)c3ccc(C)c(Nc4nccc(-c5cccnc5)n4)c3)cc(C(F)(F)F)c2)cn1 [Nilotinib] | 92
CC(C)N(CCCCOCC(=O)NS(C)(=O)=O)c1cnc(-c2ccccc2)c(-c2ccccc2)n1 [Selexipag] | 100
O=C(O)c1ccc2nc(-c3cc(Cl)cc(Cl)c3)oc2c1 [Tafamidis] | 100
CC1(S(=O)(=O)O)CC(=O)c2ccccc2C1=O (stereo not given) [Menadione bisulfite (sodium)] | 100
Cc1ccc(-n2[nH]c(C)c(N=Nc3cccc(-c4cccc(C(=O)O)c4)c3O)c2=O)cc1C [Eltrombopag] | 100
CCCCCCCCOc1ccccc1C(=O)Nc1ccc(C(=O)OCC[N+](C)(CC)CC)cc1 [Otilonium (bromide)] | 100
COc1cc2c(Nc3ccc(Cl)c(Cl)c3F)ncnc2cc1OC[C@@H]1C[C@@H]2CN(C)C[C@@H]2C1 [Tesevatinib] | 100
CCCCCCCCCCCCCCCCCCOP(=O)([O-])OC1CC[N+](C)(C)CC1 [Perifosine] | 100
Cc1cc(O[C@@H](CCC(F)(F)F)c2ccc(C(=O)NCCC(=O)O)cc2)cc(C)c1-c1ccc(C(C)(C)C)cc1 [Adomeglivant] | 100
CS(=O)(=O)c1cc(F)cc2c3c(n(Cc4ccc(Cl)cc4)c12)[C@@H](CC(=O)O)CC3 [Laropiprant] | 99
C[C@]1(O)C[C@@H](c2nc(-c3ccc4ccc(-c5ccccc5)nc4c3)c3c(N)nccn32)C1 [Linsitinib] | 100
OCCN1CCN(CC/C=C2/c3ccccc3Sc3ccc(Cl)cc32)CC1 [Zuclopenthixol] | 100
COc1cc([C@@H]2c3cc4c(cc3[C@@H](O[C@@H]3O[C@@H]5CO[C@@H](c6cccs6)O[C@H]5[C@H](O)[C@H]3O)[C@H]3COC(=O)[C@H]23)OCO4)cc(OC)c1O [Teniposide] | 100

Compound | growth reduction [%]
C[C@H](Nc1cc(-c2cnn(C)c2)cc(Nc2cnccn2)n1)c1ccc(F)cc1 [Ilginatinib (maleate)] | 95
COc1cc(NS(C)(=O)=O)ccc1Nc1c2ccccc2nc2ccccc12 [Amsacrine (hydrochloride)] | 100
N[C@@H](Cc1cc(I)c(Oc2cc(I)c(O)c(I)c2)c(I)c1)C(=O)O [L-Thyroxine (sodium salt pentahydrate)] | 100
Cc1nc(Nc2ccc(F)cc2)nc(N2CCc3ccccc3C2C)c1C (stereo not given) [Revaprazan (hydrochloride)] | 100
C#C[C@]1(OC(C)=O)CC[C@H]2[C@@H]3CCC4=C[C@@H](OC(C)=O)CC[C@@H]4[C@H]3CC[C@@]21C [Ethynodiol diacetate] | 94
COc1ccc(C(=O)NC2(C(=O)O)Cc3ccccc3C2)cc1OCCc1cccc(C)c1 | 96
C=CC(N)CCC(=O)O (stereo not given) [Vigabatrin (hydrochloride)] | 100
COc1ccc2c(c1OCc1ccccc1)C[C@@H](C(=O)O)N(C(=O)C(c1ccccc1)c1ccccc1)C2 [Olodanrigan] | 100
CC(=O)O[C@@H]1CC[C@@]2(C)[C@@H](CC[C@]3(C)[C@@H]2C(=O)C=C2[C@@H]4[C@@H](C)[C@H](C)CC[C@]4(C)CC[C@]23C)[C@@]1(C)C(=O)O | 100
COc1cccc2c1c(O)c(C(=O)N(C)c1ccc(C(F)(F)F)cc1)c(=O)n2C [Tasquinimod] | 98
COc1cc(C(=O)O)ccc1NC(=O)[C@@H]1N[C@@H](CC(C)(C)C)[C@](C#N)(c2ccc(Cl)cc2F)[C@H]1c1cccc(Cl)c1F [Idasanutlin] | 100
O=C(O)c1cc(F)c2nc(N3[C@@H]4CC[C@H]3C[C@@H](OCc3c(-c5ccccc5OC(F)(F)F)noc3C3CC3)C4)sc2c1 [Tropifexor] | 100
CC(C)(C)C#Cc1cc(N(C(=O)[C@H]2CC[C@H](C)CC2)[C@H]2CC[C@H](O)CC2)c(C(=O)O)s1 [Lomibuvir] | 95
CNC(=O)c1cc(Oc2ccc(NC(=O)Nc3ccc(Cl)c(C(F)(F)F)c3)c(F)c2)ccn1 [Regorafenib (monohydrate)] | 98
CN1C(C(=O)Nc2ccccn2)=C(O)c2sc(Cl)cc2S1(=O)=O [Lornoxicam] | 98
Cc1cc(Nc2ncc(Cl)c(Nc3ccccc3S(=O)(=O)C(C)C)n2)c(OC(C)C)cc1C1CCNCC1 [Ceritinib dihydrochloride] | 100
Cc1ncc(NC(=O)c2ccc(CN3CCN(C)CC3)c(C(F)(F)F)c2)cc1Nc1nccc(-c2cccnc2)n1 [Flumatinib] | 100
Cc1cc(OCCCS(C)(=O)=O)cc(C)c1-c1cccc(COc2ccc3c(c2)OC[C@H]3CC(=O)O)c1 [Fasiglifam] | 100
C#C[C@]1(O)CC[C@H]2[C@@H]3CCC4=CCCC[C@@H]4[C@H]3C(=C)C[C@@]21CC [Desogestrel] | 100
COc1ccc(CN2CCN(C(c3ccc(F)cc3)c3ccc(F)cc3)CC2)c(OC)c1OC [Lomerizine dihydrochloride] | 98
